# Measured values published in PubChem BioAssay (EPA / NIEHS).
# Active and inactive are the calls of the source. Rule for the calls, unless noted: active = hit-call score of the fitted dose curve at least 0.9, where 1 is the maximum; inconclusive = response in the unintended direction; inactive = score below 0.9.
# Experiment: CEETOX_H295R_MTT_cell_viability: Viability Assessment in the CeeTox HT-H295R MTT Assay (AID 2283718; active = hit-call score of the fitted dose curve at least 0.9, where 1 is the maximum; inactive = score below 0.9)
# Outline: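 H295R cells prestimulated 48 h with 10 uM forskolin, then exposed 48 h to test chemical (0.1% DMSO final). Viability by MTT (0.5 mg/ml, 4 h, 37 C), absorbance 570/650 nm; percent change versus DMSO, bidirectional fit.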
row,SMILES,outcome
1,Oc1c(Cl)c(Cl)c(Cl)c(Cl)c1Cl,inactive
2,CCOP(=S)(OCC)SCSC(C)(C)C,inactive
3,Nc1ccc(-c2ccc(N)cc2)cc1,inactive
4,NS(=O)(=O)C(F)(F)C(F)(F)C(F)(F)C(F)(F)C(F)(F)C(F)(F)C(F)(F)C(F)(F)F,inactive
5,O=C(NC(=O)c1c(F)cccc1F)Nc1cc(Cl)c(OC(F)(F)C(F)F)c(Cl)c1,inactive

# Experiment: Tanguay_ZF_120hpf_ActivityScore_legacy: (Legacy) Oregon State University Tanguay Lab 120 Hour Post-fertilization zebrafish Assay Score for Activity (AID 2283742);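 for AC50: dechorionated Tropical 5D wild-type zebrafish embryos held singly per well; static exposure from 6 hpf until 120 hpf at 28 °C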
# Outline: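 In this whole-embryo screen, dechorionated zebrafish were exposed from 6 hpf until 120 hpf at 28C under a 0.64% DMSO vehicle. Developmental malformations and death were recorded by brightfield microscopy as binary endpoints.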
SMILES,outcome,AC50
CCOC(=O)C(O)(c1ccc(Cl)cc1)c1ccc(Cl)cc1,inactive,–
Clc1ccc(Cl)cc1,inactive,–
O=S(=O)(O)C(F)(F)C(F)(F)C(F)(F)C(F)(F)C(F)(F)C(F)(F)F,–,36.6 µM (active)
Cc1ccccc1O,inactive,–
Oc1c(Cl)c(Cl)c(Cl)c(Cl)c1Cl,–,1.03 µM (active)
O=C(O)C(F)(F)C(F)(F)C(F)(F)C(F)(F)C(F)(F)C(F)(F)C(F)(F)C(F)(F)F,inactive,–
CCCN(CCC)N=O,inactive,–
Cc1ccccc1[N+](=O)[O-],inactive,–
CCCCCCCCCc1ccc(O)cc1,inactive,–
CCOP(=S)(OCC)SCSC(C)(C)C,inactive,–
ClC1=C(Cl)[C@]2(Cl)[C@@H]3[C@@H]4C[C@@H]([C@H]5O[C@@H]45)[C@@H]3[C@@]1(Cl)C2(Cl)Cl,inactive,–
O=C(N[C@H]1CN2CCC1CC2)c1cc2ccoc2cn1,inactive,–
O=S(=O)(O)C(F)(F)C(F)(F)C(F)(F)C(F)(F)F,inactive,–
CC(c1ccc(O)cc1)(c1ccc(O)cc1)c1ccc(O)cc1,inactive,–
CC(C)(c1ccccc1)c1ccc(O)cc1,–,27 µM (active)
Nc1ccc(-c2ccc(N)cc2)cc1,inactive,–

SMILES,outcome,AC50
c1ccc(-c2ccccc2)cc1,inactive,–
CN(C)CCO,inactive,–
COc1ccc(O)c(C(C)(C)C)c1,inactive,–
ClC(Cl)=C(c1ccc(Cl)cc1)c1ccc(Cl)cc1,inactive,–
Cc1cccc([N+](=O)[O-])c1,inactive,–
O=C(NC(=O)c1cc(F)c(F)cc1Cl)Nc1cc(F)ccc1N1CCC(C(=O)O)CC1,inactive,–
COS(=O)(=O)OC,inactive,–
ClC1=C(Cl)[C@]2(Cl)[C@@H]3[C@@H](Cl)[C@H]4O[C@H]4[C@@H]3C1(Cl)C2(Cl)Cl,inactive,–
NS(=O)(=O)C(F)(F)C(F)(F)C(F)(F)C(F)(F)C(F)(F)C(F)(F)C(F)(F)C(F)(F)F,–,38 µM (active)
CC(C)(O)C(=O)Nc1ccc([N+](=O)[O-])c(C(F)(F)F)c1,–,20.3 µM (active)
Oc1ccc(C(c2ccc(O)cc2)(C(F)(F)F)C(F)(F)F)cc1,–,45 µM (active)
O=C(O)C(F)(F)C(F)(F)C(F)(F)C(F)(F)C(F)(F)F,inactive,–
CCC(C)(c1ccc(O)cc1)c1ccc(O)cc1,–,49.3 µM (active)
CN(C)c1nc(=O)n(C2CCCCC2)c(=O)n1C,inactive,–
O=C(NC(=O)c1c(F)cccc1F)Nc1cc(Cl)c(OC(F)(F)C(F)F)c(Cl)c1,inactive,–
CC(C)C(=O)OCC(C)(C)C(OC(=O)C(C)C)C(C)C (configuration not stated),–,27.2 µM (active)
